Bioassay records: PubChem BioAssay, The Scripps Research Institute Molecular Screening Center
TEAD-YAP inh: TEAD-YAP interaction inhibition. HEK-TIYL cells, TEAD-Gal4/YAP UAS-luciferase luminescence. inhibition, % at 9.12 µM. 640,000 tested, 1.4% active; in the data active = inhibition above about 32%;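 note: 0% = median of test compound wells and 100% = reference inhibitor wells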
MITF primary: human MITF inhibition, primary screen | O75030 | AlphaScreen MITF homodimerization, bead proximity signal | inhibition, % at 2.6 µM | 650,000 tested, 0.91% active; in the data active = inhibition above about 50%;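 note: 0% = vehicle wells with protein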
Target sequence (O75030 whole entry, looked up): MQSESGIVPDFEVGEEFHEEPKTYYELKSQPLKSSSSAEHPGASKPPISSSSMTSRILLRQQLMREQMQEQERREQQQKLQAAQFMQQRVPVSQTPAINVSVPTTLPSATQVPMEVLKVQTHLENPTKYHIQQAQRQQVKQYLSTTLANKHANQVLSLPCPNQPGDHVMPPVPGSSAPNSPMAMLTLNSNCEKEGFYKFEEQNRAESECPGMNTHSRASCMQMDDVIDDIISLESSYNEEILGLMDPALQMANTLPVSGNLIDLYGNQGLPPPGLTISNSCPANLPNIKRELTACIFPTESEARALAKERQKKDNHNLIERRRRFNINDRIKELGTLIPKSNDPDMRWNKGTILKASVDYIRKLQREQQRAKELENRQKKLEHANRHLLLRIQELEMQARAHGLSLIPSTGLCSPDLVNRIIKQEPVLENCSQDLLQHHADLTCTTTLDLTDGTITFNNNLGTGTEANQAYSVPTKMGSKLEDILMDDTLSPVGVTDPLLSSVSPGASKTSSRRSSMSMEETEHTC
GPR151 ag: human GPR151 activation; activation, % at 11.2 µM; 650,000 tested, 1% active; Q8TDV0; PathHunter beta-arrestin GPR151 cells, luminescence; in the data active = activation above about 4.9%;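 note: 0% = median of compound wells and 100% = cells with positive control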
FBW7 act: activators of human E3 ligase FBW7; 650,000 tested, 0.13% active; AlphaScreen FBW7–phospho-cyclin E peptide binding, activator screen; AID 1259310; normalized activity (activation), % at 26.1 µM; Q969H0; in the data active = normalized activity above about 1.9%;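 note: purified mutant Fbw7 with reduced substrate affinity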
GPR151 conf act: human GPR151 activation, confirmation screen | shares compounds with GPR151 ag | GPR151 PathHunter beta-arrestin cells, luminescence, 90 min; % of EA-reagent control over plate median | activation, % at 11.2 µM | 6,700 tested, under 10 active | AID 1508609;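 active = mean percent activation across replicates above the confirmation screen cutoff of 4.91%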
GPR119 counter: GPR119 activation, counter-screen for GPR151 activators. GPR119 PathHunter beta-arrestin cells, luminescence, 90 min; 0 = compound-well median, 100 = enzyme-acceptor control. activation, % at 11.2 µM. 6,700 tested, 0.3% active. shares compounds with GPR151 ag;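 active = mean percent activation in the counterscreen above 29.09%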;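 note: counterscreen on off-target GPR119 to flag nonselective hits from the GPR151 activator screen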
Numbers without * were called inactive; / = not tested or not shown; ! = repeats disagree. Most compounds without a hit are left out; they make up all but 3.5% or so of the library.

SMILES | TEAD-YAP inh | MITF primary | GPR151 ag | FBW7 act | GPR151 conf act | GPR119 counter
O=C(Cc1ccc(F)cc1)Nc1ccc2c(c1)C(=O)Nc1ccccc1O2 | -6 | -2 | 0 | 0 | / | /
COc1ccc(-c2noc(N3CCCC(C(=O)Nc4ccccc4OC)C3)n2)cc1 (stereo not given) | -7 | 0 | 10* | 0 | 0 | -1
CC(C)Cc1ccc(C(=O)N2CCC3(CC2)CC3C(=O)NCCCn2ccnc2)cc1 (stereo not given) | -4 | -4 | 0 | 0 | / | /
CNc1nc(-c2ccc3c(c2)CCN3S(C)(=O)=O)cs1 | -40 | 7 | 6.8* | 0 | 0 | 5
CC(=O)NN1C(=O)/C(=C/c2cccc(O)c2)SC1=S | 7 | 12 | 6.3* | 0 | 0 | 16
CCC(CO)NCc1ccc(OCC(=O)NC(C)c2ccccc2)c(OC)c1 (stereo not given) | 4 | 0 | 6.0* | 0 | 1 | 1
CCOc1ccc(-n2c(SCC(=O)Nc3cc(C)on3)nc3c(c2=O)SCC3)cc1 | -38 | 4 | 5.1* | 0 | 1 | 5
COc1ccc(C[C@H](N)C(=O)N[C@@H]2[C@@H](CO)OC(n3cnc4c(N(C)C)ncnc43)[C@@H]2O)cc1 (stereo not given in full) | 100* | -4 | 6.8*! | 0 | 2 | 0
COc1ccc(O)c(/C=N/N=C2/C(=O)Nc3ccccc32)c1 | 9 | 15 | 6.6* | 0 | 0 | -5
COc1ccc(/C=C(\C#N)c2nn(-c3ccccc3)c(N)c2C#N)cc1 | 1 | 27 | -2 | 0 | / | /
COC(=O)c1ccccc1NC(=O)Nc1ccc(Cl)cc1 | 3 | 21 | -1 | 0 | / | /
CCc1nn(CC(=O)NCCN(C)C2CCCCC2)c(=O)c2cc3sc(C)cc3n12 | -1 | -1 | 8.6* | 0 | 0 | -9
CN1[C@@H](C(=O)N2CCC3(CC2)OCCO3)C[C@@H](c2cccs2)NS1(=O)=O | -3 | 0 | 1 | 0 | / | /
CCOc1c(Cl)cc(CNCC(C)C)cc1OC | 11 | 1 | 6.2* | 0 | -1 | -14
CCN(CC)c1ccc(/C=N/NC(=O)COc2ccccc2)c(O)c1 | 3 | 6 | 8.1* | 0 | 1 | 12
Cc1cccc(NC(=O)Nc2cnn(-c3cccc(C(=O)NOCc4ccccc4)c3)c2)c1 | -4 | 14 | 4.9* | 0 | 0 | -7
Cn1ncc2c(Nc3ccc(Cl)cc3Cl)ncnc21 | 2 | 12 | 1 | 0 | / | /
CSc1nnc(NC(=O)c2c(Cl)cccc2Cl)s1 | 3 | -1 | 1 | 0 | / | /
COc1ccc(-c2nc3ccc(C(=O)NCc4ccccc4)cc3s2)cc1 | -13 | 6 | 1 | 0 | / | /
Cc1ccc(C)c(NC(=O)C(=O)NCc2cccnc2)c1 | 2 | -6 | 0 | 0 | / | /
COc1ccccc1CN[C@H]1C[C@H]2C(=O)N[C@@H](CO)C(=O)N2C1 | 2 | 11 | 5.2* | 1 | 1 | 15
O=C(/C=C/c1ccccc1)Nc1nc(-c2ccccc2)c(C(=O)c2ccccc2)s1 | 9 | 2 | 0 | 0 | / | /
C=CCN1C(=O)/C(=C/c2ccco2)S/C1=N/S(=O)(=O)c1cccs1 | -17 | 1 | 2 | 0 | / | /
COc1ccc(CC(=O)NC(=S)Nc2ccc(S(=O)(=O)N3CCOCC3)cc2)cc1 | 6 | 13 | 2 | 0 | / | /
CSc1nnc2c(n1)OC(c1ccc(-c3cc(Cl)ccc3C)o1)N(C(C)=O)c1ccccc1-2 (stereo not given) | 2 | 4 | 1 | 0 | / | /
SMILES | TEAD-YAP inh | MITF primary | GPR151 ag | FBW7 act | GPR151 conf act | GPR119 counter
O=C(NNc1ccccn1)Nc1ccc(Cl)cc1 | -8 | -3 | 6.5* | 0 | 0 | 0
CCOc1ccccc1OCC(=O)Nc1ccc2c(c1)OCO2 | -27 | 4 | 2 | 0 | / | /
CCN(CC)c1nc(C)c([N+](=O)[O-])c(C)c1C(N)=O | -12 | -16 | 6.5* | 0 | 0 | 2
O=C1N=C(N2CCOCC2)S/C1=C\c1cccc2ccccc12 | -40 | 17 | 6.1* | 0 | 0 | -3
C=CCNC(=O)NC(=O)COC(=O)CC(NC(N)=O)c1ccc(Cl)cc1 (stereo not given) | 2 | -3 | 4.9* | 0 | 1 | 4
O=C(Oc1cccc(NC(=O)c2ccco2)c1)c1cccc(S(=O)(=O)N2CCOCC2)c1 | -12 | 18 | -3 | 1 | / | /
Cc1cccc(CNCCC2CCC(=O)N2Cc2cc(F)ccc2C)c1 (stereo not given) | 6 | 4 | 0 | 1 | / | /
Cc1cccc(CNC(=O)C2CC23CCN(C(=O)c2cc(-c4ccccc4)no2)CC3)n1 (stereo not given) | 9 | 3 | 3 | 0 | / | /
OC(CNC1CCCC1)COc1ccc(OCC(O)CNC2CCCC2)cc1 (stereo not given) | 9 | 5 | 3 | 0 | / | /
CC(=O)N1CCCN(S(=O)(=O)c2cccc3cnccc23)CC1 | -5 | 3 | 5.4* | -1 | 0 | 5
Cc1ccc(CCC(=O)Nc2ccc([N+](=O)[O-])cc2Cl)o1 | 4 | 5 | 5.2* | 0 | -1 | -8
Fc1ccccc1-c1cccc2ccc(N3CCN(c4ncnc5nc[nH]c45)CC3)nc12 | -7 | -6 | 6.3* | 0 | 0 | 12
O=C(NCCOc1ccc(Cl)cc1)c1cccc(C(=O)NCCOc2ccc(Cl)cc2)c1 | 6 | 7 | 0 | 0 | / | /
O=C(Nc1cccc(F)c1)N[C@H]1C[C@H]2C(=O)N[C@@H](CO)C(=O)N2C1 | 7 | -2 | 1 | 0 | / | /
c1nnn(CC2CCOCO2)n1 (stereo not given) | 7 | 12 | 15* | 0 | 0 | -5
CCOC(=O)c1c(NC(=O)c2ccc([N+](=O)[O-])cc2)sc(C(=O)OC)c1C | 6 | -2 | 5.3* | 0 | 0 | -11
CCN1CCN(c2ncnc3c(-c4ccc(OC)cc4)nsc23)CC1 | -55 | 12 | -1 | 0 | / | /
Nc1cc(=O)[nH]c(SCc2ccccc2CSc2nc(N)cc(=O)[nH]2)n1 | -2 | 4 | 1 | 0 | / | /
COc1ccc(C(=O)Nc2ccc3c(c2)C(=O)N(C2CCCCC2)C3=O)cc1 | -1 | 0 | 5.5* | 0 | 0 | 28
CC(=O)NCCNC(=O)c1ccc(Br)s1 | -6 | -2 | 6.0* | 0 | -1 | -4
COc1ccccc1NC(=O)c1ccc(CSc2ccc(Cl)cc2)cc1 | 2 | 12 | 0 | 0 | / | /
CCOC(=O)c1ccc(NCCc2ccccc2)c([N+](=O)[O-])c1 | -24 | 11 | -1 | 0 | / | /
Nc1ccccc1-c1nc2ccccc2[nH]c1=O | -55 | 4 | 5.9* | 0 | -2 | -16
CCC1=NN(C(=O)Cc2ccccc2)C(O)(c2ccccc2)C1 (stereo not given) | -5 | 6 | 6.9* | 0 | 0 | 7
CCc1nc2sc(C(=O)OC)c(N)c2c2c1CCCC2 | -4 | -15 | 1 | 0 | / | /
COc1ccc(C)cc1NC(=O)c1cc(S(=O)(=O)N2CCCCCC2)ccc1F | 1 | 2 | 2 | 0 | / | /
Cc1ccc2c(c1)-c1c(cnn1CC(=O)Nc1ccccc1Cl)CO2 | -17 | -5 | 0 | 0 | / | /
COc1ccccc1NS(=O)(=O)c1ccc(Br)c(C(=O)Nc2ccccc2)c1 | 5 | 11 | 2 | 0 | / | /
